In PubChem BioAssay AID743261 (The Scripps Research Institute Molecular Screening Center, 2014) one finds inhibition data, which are given here for 27 compounds.

Out of some 3,300 compounds screened, about 35 (1%) were called active. Not all results are given here. Unmarked numbers belong to inactive results. Cut-off read from the data, not from the text of the source: active = inhibition above about 11%; inactive = the rest.

1-phosphatidylinositol 4,5-bisphosphate phosphodiesterase beta-3 (Homo sapiens), sequence (Q01970 whole entry, looked up): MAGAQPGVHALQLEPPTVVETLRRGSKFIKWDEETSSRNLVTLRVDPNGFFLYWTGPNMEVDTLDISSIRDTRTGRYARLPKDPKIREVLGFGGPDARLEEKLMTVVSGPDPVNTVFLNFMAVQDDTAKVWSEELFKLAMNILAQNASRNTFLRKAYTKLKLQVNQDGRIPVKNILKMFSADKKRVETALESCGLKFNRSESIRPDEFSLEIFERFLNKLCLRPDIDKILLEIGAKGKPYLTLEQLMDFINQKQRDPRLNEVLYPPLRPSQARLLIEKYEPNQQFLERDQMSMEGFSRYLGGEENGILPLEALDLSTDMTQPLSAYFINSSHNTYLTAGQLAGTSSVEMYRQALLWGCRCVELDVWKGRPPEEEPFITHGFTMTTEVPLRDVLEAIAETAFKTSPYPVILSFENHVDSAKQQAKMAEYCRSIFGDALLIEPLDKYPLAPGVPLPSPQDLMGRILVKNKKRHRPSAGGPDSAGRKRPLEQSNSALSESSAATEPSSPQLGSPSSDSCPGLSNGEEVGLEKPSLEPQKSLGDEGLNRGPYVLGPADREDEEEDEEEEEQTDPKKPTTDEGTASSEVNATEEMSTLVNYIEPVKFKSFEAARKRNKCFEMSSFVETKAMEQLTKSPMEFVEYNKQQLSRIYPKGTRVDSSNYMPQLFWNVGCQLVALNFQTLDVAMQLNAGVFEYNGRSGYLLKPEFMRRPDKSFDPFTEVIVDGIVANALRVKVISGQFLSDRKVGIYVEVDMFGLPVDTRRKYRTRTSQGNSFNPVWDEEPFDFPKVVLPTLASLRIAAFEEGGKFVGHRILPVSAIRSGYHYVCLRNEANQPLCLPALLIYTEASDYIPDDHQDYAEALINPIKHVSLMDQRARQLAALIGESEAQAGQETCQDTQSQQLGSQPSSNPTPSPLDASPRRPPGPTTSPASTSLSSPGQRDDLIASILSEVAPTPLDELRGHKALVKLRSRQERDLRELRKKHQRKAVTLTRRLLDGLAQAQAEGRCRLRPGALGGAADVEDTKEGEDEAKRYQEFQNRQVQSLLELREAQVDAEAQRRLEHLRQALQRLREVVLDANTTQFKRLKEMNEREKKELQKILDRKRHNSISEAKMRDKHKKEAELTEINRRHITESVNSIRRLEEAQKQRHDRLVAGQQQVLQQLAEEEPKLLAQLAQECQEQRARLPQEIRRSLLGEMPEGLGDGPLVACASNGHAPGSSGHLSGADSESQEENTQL

The assay addresses 1-phosphatidylinositol 4,5-bisphosphate phosphodiesterase beta-3 (Homo sapiens) (UniProt Q01970). Nature of the assay: retest of human PLCB3 enzyme blockers – biochemical, fluorescence, purified enzyme, confirmation (AID 743261). The note with it: purified PLC-beta3, fluorogenic substrate fluorescence; at 12.3 µM; hits give high values.
By inhibition is commonly meant the relative decrease from the control value, in per cent. As for `O=C1N[C@@H](c2ccccc2)COC(=O)[C@H](Cc2ccc(F)cc2)C/C=C\C[C@@H]1CC(=O)N(CCO)Cc1ccccc1`, the inhibition was 0.87%.

As for `O=C(Nc1cccc([N+](=O)[O-])c1)Nn1cnnc1`, the inhibition was 0.35%.

Consider `Cc1nc2ccc(NC(=O)c3cccc(S(=O)(=O)N4CCOCC4)c3)cc2s1`, for which the inhibition is -9.8%.

For the compound `COc1ccccc1CCNC(=O)CN1C(=O)NC2(CCCC2)C1=O`, the inhibition was 7.54%.

As for `NC1=NN(c2cccc(C(=O)O)c2)C(=O)C1`, the inhibition was 0.11%.

`N#Cc1c(NC(=O)C2CCCO2)sc2c1CCCCC2` (configuration not stated): the inhibition is -7.76%.

In the case of `CC(C)C(NC(=O)C1CCC(C(C)(C)C)CC1)C(=O)NCCCN1CCCCC1` (configuration not stated), the inhibition was 0.28%.

Regarding `COc1ccc(/C=C2\N=C3CCCN3C2=O)cc1`, the inhibition is -5.85%.

Regarding `Cc1ccc(C(=O)N2CCN(C(=O)N3CCOCC3)CC2)cc1`, the inhibition was -1.36%.

As to `CC(C)n1c(CN2CCN(Cc3ccccc3)CC2)nc2ccccc21`, the inhibition is -2%.

Consider `O=C(Nc1ccc(Br)cc1)C1CCC(=O)N1Cc1ccccc1Cl` (configuration not stated), for which the inhibition was -0.11%.

With `Cc1ccc(C(=O)Nc2ccc(C)c(S(=O)(=O)N(C)C)c2)s1`, the inhibition was -7.5%.

For the compound `COc1ccc(S(=O)(=O)N2CCC(C(=O)OCC(=O)c3ccccc3)CC2)cc1[N+](=O)[O-]`, the inhibition is 0.58%.

Turning to `OC(CNCC1CCCO1)Cn1c2ccc(Br)cc2c2cc(Br)ccc21` (configuration not stated), the inhibition was -1.89%.

As for `Cc1cccc([C@@H]2[C@@H]3C(=O)N(Cc4ccccc4)C(=O)[C@@H]3[C@]3(Cc4ccc(Cl)cc4)C(=O)N(c4cccc(Cl)c4)C(=O)N23)c1`, the inhibition was 5.38%.

Take `CN(C)/C=C(/C(=O)c1ccc(Cl)cc1)S(=O)(=O)c1ccccc1`: the inhibition is -1.45%.

For the compound `Cc1cc(NC(=O)COn2nnc3ccccc32)no1`, the inhibition is -9.92%.

Turning to `O=C(C(c1ccccc1)c1ccccc1)N1CCN(CC(O)COc2ccccc2)CC1` (configuration not stated), the inhibition is 3.79%.

In the case of `CCOC(=O)C1CCN(C(=O)c2ccccc2N(C)S(=O)(=O)c2ccccc2)CC1`, the inhibition was 1.21%.

For `O=C(NC12CC3CC(CC(C3)C1)C2)N1CCCC(CO)C1` (configuration not stated), the inhibition was -3.42%.

On to `CCC1S/C(=N/N=C/c2ccco2)NC1=O` (configuration not stated), for which the inhibition was 3.39%.

On to `CC1(C)CC(=O)C=C(NCCN2CCNCC2)C1`, for which the inhibition was -4.21%.

For the compound `O=C(CSc1ncn[nH]1)N/N=C/c1ccc(F)cc1`, the inhibition was 1.52%.

As to `CCn1c(/C=C/Nc2ccccc2)[n+](CC)c2ccc(C(=O)OCC(F)(F)F)cc21`, the inhibition is -12.7%.

`CC(=O)c1c(C)[nH]c(C(=O)OCC(=O)Nc2cc(S(=O)(=O)N3CCCCC3)ccc2C)c1C`: the inhibition was 2.76%.

With `O=C(CCNS(=O)(=O)c1ccc(Br)cc1)NCC1CCCO1` (configuration not stated), the inhibition is 1.04%.

With `COc1ccc(C(CNC(=O)c2cc(S(=O)(=O)Nc3cccc(C)c3)ccc2C)N2CCCC2)cc1` (configuration not stated), the inhibition is -3.32%.
